This note sets out measurements from PubChem BioAssay AID1851 (National Center for Advancing Translational Sciences (NCATS), 2009).

As usually defined, the AC50 is the concentration giving half of the maximal activity seen.

Several values for one entry are separate records, joined by “and”; a condition that tells them apart may be missing. Equal values may be shown once. The campaign covered roughly 16,000 compounds. About 5,700 (36%) were called active. Another 24% or so got no clear call; they are omitted. Some of the results follow. Unmarked numbers belong to inactive results. Calls follow the shape of the dose curve; as a rule, active = well fitted curve in the direction sought with a large enough effect; inconclusive = small, poorly fitted or top-dose-only effect, or effect the other way; inactive = no such curve, though single readings can be large or run the other way.
% is scaled to controls: 0 for no effect and ±100 for the full control effect.

The target in the assay is Cytochrome P450 1A2 (Homo sapiens) (UniProt P05177). Briefly: Cytochrome panel assay with activity outcomes. To be noted: recombinant CYP, pro-luciferin dealkylation, luminescence, p450-cyp1a2; series mostly up to 57.1 µM.
Sequence of Cytochrome P450 1A2 (Homo sapiens) (P05177 whole entry, looked up): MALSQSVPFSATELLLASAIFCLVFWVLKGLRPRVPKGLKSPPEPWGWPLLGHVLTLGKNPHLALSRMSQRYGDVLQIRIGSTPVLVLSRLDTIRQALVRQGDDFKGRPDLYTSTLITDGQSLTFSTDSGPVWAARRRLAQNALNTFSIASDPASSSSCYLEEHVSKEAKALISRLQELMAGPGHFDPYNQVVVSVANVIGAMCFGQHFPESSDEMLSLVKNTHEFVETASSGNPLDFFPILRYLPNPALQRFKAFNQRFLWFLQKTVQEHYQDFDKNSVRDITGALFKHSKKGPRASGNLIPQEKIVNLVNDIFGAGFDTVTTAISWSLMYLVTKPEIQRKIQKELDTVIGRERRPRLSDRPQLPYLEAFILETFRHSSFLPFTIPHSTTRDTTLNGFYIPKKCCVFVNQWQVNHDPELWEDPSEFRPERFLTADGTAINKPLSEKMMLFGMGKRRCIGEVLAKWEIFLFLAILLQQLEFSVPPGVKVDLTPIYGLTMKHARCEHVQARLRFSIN
Take `CC[C@@H](CS(=O)(=O)O)[N+](=O)[O-]`: the activity, negative = inhibition is -0.979% [at 11.4 µM].

Regarding `NCC[C@H](O)C(=O)N[C@H]1C[C@@H](N)[C@@H](O[C@H]2O[C@@H](CN)[C@@H](O)[C@@H](O)[C@@H]2O)[C@@H](O)[C@@H]1O[C@H]1O[C@@H](CO)[C@@H](O)[C@@H](N)[C@@H]1O`, the AC50 entry was “inactive”.

As to `S=c1nc(-c2ccccc2)oc2c1CCCC2`, the half-maximal activity concentration (AC50) is 0.562 µM (active).

In the case of `CC(=O)N1CCC2(CCN(Cc3ccncc3)CC2)CC1`, the AC50 result is “inactive”.

For `CC(C)CN1CC2(CCN(C(=O)c3cccc(F)c3)CC2)C1`, the AC50 result is “inactive”.

As to `Cc1cccc(C)c1NC(=O)C(NC=O)c1ccccc1Cl` (configuration not stated), the AC50 result is “inactive”.

Turning to `Clc1ccccc1-c1nc(Nc2ccncc2)c2ccccc2n1`, the AC50 was 0.501 µM (active).

As to `Clc1ccc(-c2noc(CN3CCCCC3)n2)cc1`, the AC50 was 0.631 µM (active).

In the case of `Cc1ccc(-n2nc3c(c2NC(=O)c2cccs2)CSC3)cc1`, the AC50 was 1.58 µM (active).

Regarding `CCCCNc1ccc(C(=O)OCCOCCOCCOCCOCCOCCOCCOCCOCCOC)cc1`, the activity, negative = inhibition was 3.14% [at 25.6 µM].

As to `C[N+](C)(C)CCOC(N)=O`, the AC50 result is “inactive”.

For the molecule `CCc1ccccc1NC(=S)NCc1ccc2c(c1)OCO2`, the concentration at half-maximal activity (AC50) is 5.62 µM (active).

Turning to `CN1CCC(=C2c3ccccc3Sc3ccccc32)CC1`, the AC50 entry is “inactive”.

`COc1cc(/C=C(/NC(=O)c2ccccc2Cl)C(=O)O)cc(OC)c1OC`: the AC50 entry is “inactive”.

For `O=c1cc(N2CCOCC2)oc2c(-c3ccccc3)cccc12`, the AC50 was 1.58 µM (active) and 200 nM (active).

As for `CCCCCn1c(CN2CCN(c3cc(Cl)ccc3C)CC2)nc2c1c(=O)[nH]c(=O)n2C`, the AC50 entry was “inactive”.

Regarding `COc1cccc(NC(=S)N(CCc2nc3cc(C)c(C)cc3[nH]2)Cc2cccnc2)c1`, the AC50 was 14.1 µM (active).

For `O=C(Nc1ccccc1)N1CC2(CCN(C(=O)c3ccco3)CC2)C1`, the AC50 result was “inactive”.

As for `CC(C)NC(=O)N1CCC2(CC1)CCN(C(=O)c1csnn1)CC2`, the AC50 result is “inactive”.

For the molecule `O=c1c(-c2ccc(O)cc2)coc2cc(O)ccc12`, the AC50 is 15.8 µM (active).

Turning to `OCCN1CCN(C(=S)c2ccc(Br)cc2)CC1`, the AC50 entry is “inactive”.

On to `Cc1ccc(C(=O)N/N=C\c2ccc[nH]2)cc1[N+](=O)[O-]`, for which the AC50 was 1.78 µM (active).

As to `CCCCC(=O)Nc1nnc(SCC(=O)NC2CCCC2)s1`, the AC50 entry was “inactive”.

`CCCCCCCCCCCCCCCCCC(=O)O[C@H](CC(=O)O)C[N+](C)(C)C`: the AC50 entry is “inactive”.

For `O=C(N/N=C/c1ccc(OCc2ccccc2)cc1)c1cccs1`, the AC50 was 3.16 µM (active).

`CN(C)c1ccc(/C=C2/C(=O)Nc3ccccc32)cc1`: the AC50 was 0.1 µM (active).

Consider `CCOC(=O)N/N=C/c1ccccc1F`, for which the AC50 is 6.31 µM (active).

Consider `COc1ccc(OC)c(NC(=O)c2cc3n(n2)C(C(F)(F)F)CC(c2ccc4c(c2)OCO4)N3)c1` (configuration not stated), for which the AC50 was 0.316 µM (active).

Regarding `CCN(CC)CCCCCCCCOC(=O)c1cc(OC)c(OC)c(OC)c1`, the AC50 entry was “inactive”.

As for `O=C(CSc1n[nH]c(-c2ccccc2O)n1)N1CCCc2ccccc21`, the AC50 is 2 µM (active).

As for `CC(=O)OCC(=O)[C@]12OC(C)(C)O[C@@H]1C[C@H]1[C@H]3CC=C4C[C@@H](O)CC[C@]4(C)[C@H]3CC[C@]12C`, the activity, negative = inhibition is 4.12% [at 11.4 µM].

Turning to `O=C(CSCc1ccccc1)Nc1ccc(S(=O)(=O)N2CCOCC2)cc1`, the AC50 result is “inactive”.

`Cc1c(Cl)cccc1NC(=O)c1ccc(-n2ccnc2)nc1`: the half-maximal activity concentration (AC50) was 0.794 µM (active).

Consider `O[C@@](CCN1CCCCC1)(c1ccccc1)[C@@H]1C[C@H]2C=C[C@@H]1C2`, for which the activity, negative = inhibition is -9.3% [at 25.6 µM].

In the case of `OC[C@@H]1NC[C@@H](O)[C@@H](O)[C@H]1O`, the AC50 entry is “inactive”.

Regarding `CO[C@@H]1/C=C\CC(=O)N[C@@H](C)C(=O)OC[C@@H](OC)[C@H](C)/C=C\CC(=O)OC[C@H]1C`, the activity, negative = inhibition is -4.89% [at 11.4 µM].

For `CCOc1c(OC(C)=O)ccc(/C=C2\N=C(SCC)SC2=O)c1[N+](=O)[O-]`, the AC50 is 0.631 µM (active).

As for `CCOC(=O)CCN1C(=O)[C@H]2[C@H]3[C@H](O)[C@H](O)C/C(=N/OC/C=C(\C)CCC=C(C)C)[C@H]3CC[C@@H]2C1=O`, the activity, negative = inhibition was 1.64% [at 11.4 µM].

For the molecule `CC(=O)N1CCC2(CCN(Cc3nccs3)CC2)CC1`, the AC50 entry was “inactive”.

As for `COc1cccc2cc(NC(=O)C3CCCCC3)c(=O)oc12`, the AC50 is 1.26 µM (active).

As for `C[C@@H](CCCCC(=O)Nc1ccc(C(F)(F)F)cc1)NCCc1cnc[nH]1`, the AC50 entry is “inactive”.

`O=C(CN(c1ccccc1)S(=O)(=O)c1ccccc1[N+](=O)[O-])NN=C1CCCCCCC1`: the AC50 result is “inactive”.

Turning to `COc1cc2nc3c(c([Si](C)(C)C(C)(C)C)c2cc1OC)Cn1c-3cccc1=O`, the AC50 is 5.01 µM (active).

In the case of `Nc1nnnn1/N=C\c1ccc(Cl)c([N+](=O)[O-])c1`, the AC50 is 5.01 µM (active).

For the molecule `FC(F)(F)c1ccccc1-c1nc(NCCN2CCOCC2)c2ccccc2n1`, the AC50 is 12.6 µM (active).

Turning to `Nc1cc(-c2ccncc2)c[nH]c1=O`, the AC50 is 15.8 µM (active).

In the case of `Cc1ccc(CCNC(=O)C2CC(c3ccccc3[N+](=O)[O-])=NO2)cc1` (configuration not stated), the AC50 is 6.31 µM (active).

For `Cc1cc([N+](=O)[O-])ccc1NCc1ccccc1`, the AC50 is 2.82 µM (active).

As for `CC(=O)NCCNc1nc(-c2ccccc2C(F)(F)F)nc2ccccc12`, the AC50 was 15.8 µM (active).

`COc1ccc2[nH]cc(CCNc3ncncc3-c3ccccc3OC)c2c1`: the AC50 is 2.51 µM (active).

Turning to `Cc1ccc(CNCC(O)(c2ccc(F)cc2)c2ccc(F)cc2)cc1`, the AC50 entry was “inactive”.

For `CN(CC[C@@H](Oc1ccc(-c2ccccc2)cc1)c1ccc(F)cc1)CC(=O)O`, the AC50 entry is “inactive”.

As for `Cc1cccc(Cn2cnc3c(NS(C)(=O)=O)c(C)c(C)cc32)c1`, the AC50 is 3.16 µM (active).

Regarding `C/C(=N\NC(=O)c1cccc(Br)c1)c1ccc(Br)cc1`, the AC50 was 0.282 µM (active).

As to `Cc1c(NC(=S)/C=C2\N(C)c3ccccc3C2(C)C)c(=O)n(-c2ccccc2)n1C`, the AC50 entry was “inactive”.

As to `O=C1/C(=C\c2ccc(Br)o2)SC(=Nc2ccccc2)N1c1ccccc1`, the half-maximal activity concentration (AC50) was 0.126 µM (active).

For `CCC1=NN(C(=O)CCc2ccccc2)C(O)(C(F)(F)F)C1` (configuration not stated), the AC50 is 11.2 µM (active).

As for `CN1CCc2c(sc3c2c(=O)n(-c2ccccc2)c2nncn32)C1`, the AC50 entry was “inactive”.

Take `CCCc1nnc(NC(=O)Cn2cnc3ccccc3c2=O)s1`: the AC50 result is “inactive”.

Regarding `O=[N+]([O-])c1cc(Cc2cc([N+](=O)[O-])c3cccnc3c2O)c(O)c2ncccc12`, the activity, negative = inhibition was -31.1% [at 2.29 µM].

Turning to `CCc1ccc(OCC(=O)NNC(=O)CSc2ncnc3sc(C)c(C)c23)cc1`, the AC50 result was “inactive”.

Consider `CN(C)CC(CN(C)C)c1ccccn1`, for which the activity, negative = inhibition was -16.5% [at 11.4 µM].

Regarding `COc1ccc(N2C(=O)CC(S/C(N)=N/N=C(\C)c3cccs3)C2=O)cc1` (configuration not stated), the AC50 is 2.51 µM (active).

As for `Nc1nc(Br)c2c(F)cccc2c1-c1ccc(Cl)cc1`, the AC50 was 3.55 µM (active).

Take `Cc1cc2cc3c(C)cc(=O)oc3c(C)c2o1`: the AC50 is 1 µM (active).

Consider `CC(C)Cc1ccc([C@H](C)C(=O)O)cc1`, for which the AC50 entry was “inactive”.

With `COc1cccc(N2CCN(C(=S)Nc3cccc(C)c3)CC2)c1`, the AC50 entry is “inactive”.

`OCCNc1nc(NCCC2=CCCCC2)nc(N2CCOCC2)n1`: the AC50 is 0.708 µM (active).

With `Cc1cnc(C(=O)OCC(=O)NC(C)C)cn1`, the AC50 result is “inactive”.

`Cc1noc(NS(=O)(=O)c2ccc(NC(=O)c3ccc(Br)o3)cc2)c1C`: the AC50 entry was “inactive”.

Regarding `CCSc1ncc(/C=N/Nc2ccc(F)cc2)n1C`, the AC50 was 2.82 µM (active).

Turning to `CCOC(=O)CCN1C(=O)[C@H]2[C@H]3[C@H](O)[C@H](O)C/C(=N/OCc4ccccc4)[C@H]3CC[C@@H]2C1=O`, the activity, negative = inhibition was -13.8% [at 11.4 µM].

Consider `Cc1ccc(NC(=S)c2nc3ccccc3s2)cc1`, for which the AC50 was 0.562 µM (active).

`COc1ccc(CNc2ncnc3ccc(-c4cccc(C#N)c4)cc23)c(OC)c1`: the AC50 is 3.16 µM (active).

For `CN(C)c1ncc2nc(-c3ccc(F)cc3)c(=O)n(Cc3ccc(F)cc3)c2n1`, the AC50 entry is “inactive”.

In the case of `COc1c(N2CCN(C(=S)Nc3ccc(F)cc3)C(C)C2)c(F)cc2c(=O)c(C(=O)O)cn(C3CC3)c12` (configuration not stated), the AC50 result is “inactive”.

In the case of `c1ccc(-c2nc3ccccc3o2)nc1`, the AC50 was 0.501 µM (active).

As to `CCC(C)NS(=O)(=O)c1ccc(NC(=O)CCC2CCCCC2)cc1` (configuration not stated), the AC50 result was “inactive”.

Take `O=C(OCc1nnc(-c2ccccc2)o1)c1ccc2c(c1)OCCO2`: the half-maximal activity concentration (AC50) was 2.51 µM (active).

Regarding `CCn1c(CCCc2nc3c([nH]2)c(=O)n(C)c(=O)n3C)nc2c1c(=O)n(C)c(=O)n2C`, the activity, negative = inhibition was -16.7% [at 2.29 µM].

With `CC(C)Oc1ccc(N2CC(C(=O)OCC(=O)NCc3ccccc3)CC2=O)cc1` (configuration not stated), the AC50 entry is “inactive”.

`CNc1ccc(Br)cc(C(=O)/C=C/c2ccc3c(c2)OCO3)c1=O`: the AC50 is 3.16 µM (active).

`CNC(=S)N1N=C(c2ccc(OC)cc2)CC1c1ccc(N(C)C)cc1` (configuration not stated): the AC50 is 10 µM (active).

Turning to `Cc1ccc(S(=O)(=O)NCC(=O)N(CC(=O)NCc2ccco2)Cc2cccs2)cc1`, the AC50 entry was “inactive”.

For the molecule `O=C(O)c1ccc(C(=O)c2ccccc2C(=O)O)cc1C(=O)O`, the activity, negative = inhibition was 2.76% [at 11.4 µM].

With `C/C(=N\Nc1nnc(C)c(=O)[nH]1)C(=O)O`, the AC50 entry is “inactive”.

Turning to `CC(C)NC(=O)CC(=O)N/N=C/c1ccc(Br)cc1`, the AC50 is 1.41 µM (active).

With `Cc1noc(C)c1-c1nc(NC2CCNCC2)c2ccccc2n1`, the AC50 is 5.01 µM (active).

In the case of `O=C(CSc1ccc(Cl)cc1)Nc1ccc(N2CCN(c3ccccc3)CC2)c(F)c1`, the AC50 result was “inactive”.

Take `CC(=O)OC[C@@H]1O[C@@H](O/N=C2/C[C@@H](O)[C@@H](O)[C@@H]3[C@@H]4C(=O)N(C[C@@H]5CCCO5)C(=O)[C@H]4CC[C@H]23)[C@H](OC(C)=O)[C@H](OC(C)=O)[C@@H]1OC(C)=O`: the activity, negative = inhibition was -5.84% [at 11.4 µM].

As to `CN1CCN(c2ncc3nc(CCc4ccccc4)c(=O)n(Cc4ccc(F)cc4)c3n2)CC1`, the AC50 result is “inactive”.

For `CCOc1ccc(N=C2NC(=O)C(CC(=O)O)S2)cc1` (configuration not stated), the AC50 entry is “inactive”.
